From PubChem BioAssay come the findings set out here.

Molecules are shown by their SMILES. Unmarked numbers belong to inactive results. For some of these results: Results with a measured potency or affinity are listed apart. Activity calls are given as the source filed them. Unless noted, no rule for the calls is given here.

Assay [1] in a line: antimalarial activity against Dd2 strain (AID 2302;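 active = growth inhibition above 50% at the single 2 µM test dose, taken to imply half-maximal potency below 2 µM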;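 also: 0% = DMSO untreated growth and 100% = chloroquine plus artemisinin killed control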). The settings on record: P. falciparum Dd2 in RBCs, LDH growth readout, 72 h; at 2 µM; active compounds read high.
A short description of assay [2]: human hepatoma cell viability loss – ATP luminescence, cytotoxicity control for P. falciparum antimalarial project, primary screen (AID 2303;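 active = inhibition above 50%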;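 also: 0% = DMSO wells and 100% = digitonin-killed cells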). To be noted: HepG2 viability, 24-48 h, at 10 µM, active compounds read high.
The target in assay [3] is L-lactate dehydrogenase (Plasmodium falciparum (isolate CDC / Honduras)) (UniProt Q27743). In words: PfLDH activity inhibition – cell lysate, 3D7 strain, counter-screen for P. falciparum growth inhibition project (AID 2304).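 Also: 0% = vehicle and 100% = reference inhibitor.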 The settings on record: P. falciparum 3D7 crude extract, LDH APAD/NBT absorbance; at 2 µM; active compounds read high.
Sequence of L-lactate dehydrogenase (Plasmodium falciparum (isolate CDC / Honduras)) (Q27743 whole entry, looked up): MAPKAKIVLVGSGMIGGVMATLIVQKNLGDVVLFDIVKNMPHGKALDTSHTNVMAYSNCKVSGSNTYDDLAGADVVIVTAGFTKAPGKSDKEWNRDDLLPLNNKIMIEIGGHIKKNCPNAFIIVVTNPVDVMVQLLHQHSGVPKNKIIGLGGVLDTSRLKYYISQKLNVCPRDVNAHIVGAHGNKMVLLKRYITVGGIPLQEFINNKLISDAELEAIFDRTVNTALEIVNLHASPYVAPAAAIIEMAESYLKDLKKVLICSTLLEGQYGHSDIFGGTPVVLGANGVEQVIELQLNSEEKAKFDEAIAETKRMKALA
Assay [4] can be described thus: inhibition of 3D7 malaria parasite growth – strain 3D7 (AID 2306).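 Also: 0% = DMSO wells and 100% = chloroquine plus artemisinin control wells.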 To be noted: P. falciparum 3D7 erythrocytic growth, LDH absorbance, 72 h; at 2 µM; active compounds read high.
Assay [5] addresses Calcium-dependent protein kinase 1 (Plasmodium falciparum (isolate 3D7)) (UniProt P62344). Nature of the assay: PfCDPK1 kinase inhibitors, biochemical, TCAMS library (AID 1159585; cut-off not given, nearly all actives have IC50 up to about 0.98 µM;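 also: inhibitors leave more ATP so luminescence rises with inhibition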). To be noted: recombinant PfCDPK1, Kinase-Glo ATP depletion luminescence. In general terms: In Kinase-Glo more light means more ATP remaining.
Assay [6] concerns the target Plasmodium falciparum protein kinase 6 (PK6, PF3D7_1337100) (UniProt Q8IDW1). In words: PfPK6 kinase inhibitors, biochemical, TCAMS library (AID 1159586). The settings on record: recombinant PfPK6, Kinase-Glo ATP depletion luminescence.
The target of assay [7] is Protein kinase 7 (PK7), Plasmodium falciparum 3D7 (PF3D7_0213400) (UniProt Q7YTF7). Nature of the assay: inhibition of Plasmodium PK7 catalytic activity – biochemical, TCAMS antimalarial set, Kinase-Glo luminescence (AID 1159587). To be noted: recombinant PfPK7, Kinase-Glo ATP depletion luminescence.
Sequence of Protein kinase 7 (PK7), Plasmodium falciparum 3D7 (PF3D7_0213400) (Q7YTF7 1-343): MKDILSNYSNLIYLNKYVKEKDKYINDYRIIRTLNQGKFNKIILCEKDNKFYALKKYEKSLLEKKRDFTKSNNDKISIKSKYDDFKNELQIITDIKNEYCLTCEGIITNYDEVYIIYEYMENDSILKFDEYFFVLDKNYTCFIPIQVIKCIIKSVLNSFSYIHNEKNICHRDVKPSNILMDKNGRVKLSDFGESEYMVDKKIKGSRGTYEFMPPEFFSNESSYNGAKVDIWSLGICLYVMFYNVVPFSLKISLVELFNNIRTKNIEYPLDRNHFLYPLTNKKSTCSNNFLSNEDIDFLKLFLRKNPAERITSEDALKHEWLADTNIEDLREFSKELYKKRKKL
Assay [8] deals with Calcium-dependent protein kinase 4 (Plasmodium falciparum (isolate 3D7)) (UniProt Q8IBS5). Nature of the assay: PfCDPK4 kinase inhibitors, biochemical, TCAMS library (AID 1159588; cut-off not given, nearly all actives have IC50 up to about 0.91 µM). To be noted: recombinant PfCDPK4, Kinase-Glo ATP depletion luminescence.
Sequence of Calcium-dependent protein kinase 4 (Plasmodium falciparum (isolate 3D7)) (Q8IBS5 whole entry, looked up): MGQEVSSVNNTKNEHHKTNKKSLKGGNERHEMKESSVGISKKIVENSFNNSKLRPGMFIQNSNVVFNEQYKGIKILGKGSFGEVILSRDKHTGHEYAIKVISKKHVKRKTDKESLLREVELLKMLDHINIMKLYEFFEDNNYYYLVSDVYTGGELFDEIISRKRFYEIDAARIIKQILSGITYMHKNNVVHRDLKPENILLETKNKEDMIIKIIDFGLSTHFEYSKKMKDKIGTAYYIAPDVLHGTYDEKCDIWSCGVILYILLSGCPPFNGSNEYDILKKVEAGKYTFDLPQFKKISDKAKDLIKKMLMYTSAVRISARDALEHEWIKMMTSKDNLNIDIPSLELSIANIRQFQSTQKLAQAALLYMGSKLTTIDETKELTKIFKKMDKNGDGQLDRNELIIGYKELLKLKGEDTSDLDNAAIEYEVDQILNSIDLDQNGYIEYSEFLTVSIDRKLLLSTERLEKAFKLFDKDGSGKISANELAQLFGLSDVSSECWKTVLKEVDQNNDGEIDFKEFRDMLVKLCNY

Sequence of Calcium-dependent protein kinase 1 (Plasmodium falciparum (isolate 3D7)) (P62344 whole entry, looked up): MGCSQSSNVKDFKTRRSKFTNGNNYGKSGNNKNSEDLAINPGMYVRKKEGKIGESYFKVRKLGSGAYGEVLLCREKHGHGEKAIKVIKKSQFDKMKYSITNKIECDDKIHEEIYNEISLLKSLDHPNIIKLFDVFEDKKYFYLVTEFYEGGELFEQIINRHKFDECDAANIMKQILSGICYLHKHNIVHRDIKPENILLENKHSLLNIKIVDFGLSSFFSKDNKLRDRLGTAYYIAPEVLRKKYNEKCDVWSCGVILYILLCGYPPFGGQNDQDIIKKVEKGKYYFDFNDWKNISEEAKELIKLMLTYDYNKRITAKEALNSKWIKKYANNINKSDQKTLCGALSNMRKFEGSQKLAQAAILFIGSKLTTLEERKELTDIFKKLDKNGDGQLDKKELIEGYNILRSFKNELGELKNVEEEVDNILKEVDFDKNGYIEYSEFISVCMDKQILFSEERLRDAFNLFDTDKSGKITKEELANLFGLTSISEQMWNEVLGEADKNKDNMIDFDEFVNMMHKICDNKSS
Sequence of Plasmodium falciparum protein kinase 6 (PK6, PF3D7_1337100) (Q8IDW1 1-305): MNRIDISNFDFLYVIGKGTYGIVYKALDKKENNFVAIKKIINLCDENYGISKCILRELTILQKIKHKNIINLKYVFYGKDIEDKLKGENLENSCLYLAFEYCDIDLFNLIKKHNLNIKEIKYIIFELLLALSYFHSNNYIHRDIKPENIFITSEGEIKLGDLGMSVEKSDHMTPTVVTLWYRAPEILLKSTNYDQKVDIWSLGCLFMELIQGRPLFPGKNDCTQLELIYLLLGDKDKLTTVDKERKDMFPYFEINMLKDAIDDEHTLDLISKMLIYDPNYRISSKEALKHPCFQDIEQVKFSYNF

In the case of `OCCN1CCN(Cc2ccc(-c3cccc(-c4nc5ccc(F)cc5[nH]4)c3)cc2)CC1`, the growth inhibition in assay [1] is 61% (active); in assay [4], 100% (active). Besides, the inhibition in assay [2] was 21%; in assay [3] it was -2%. For the same compound, the result in assay [5], in assay [6], in assay [7] and in assay [8] was inactive.
For `CCc1nc2nc(C)cc(Nc3ccc4c(c3)OCCO4)n2n1`, the growth inhibition in assay [1] is 55% (active); in assay [4] it was 88% (active). The figures for the inhibition in assay [2] and in assay [3] were 8% and -1%, respectively. Besides, the outcome in assay [5], in assay [6], in assay [7] and in assay [8] was inactive.
Take `CC(Cc1ccc(CNC(=O)c2ccc(CC(C)NCCc3cccc(Cl)c3)cc2)cc1)NCCc1cccc(Cl)c1` (stereo not given): the growth inhibition in assay [1] is 66% (active); in assay [4], 99% (active). Also, the values for the inhibition in assay [2] and in assay [3] were 99% (active) and -2%, respectively. In addition, the outcome in assay [5], in assay [6], in assay [7] and in assay [8] was inactive.
As for `CC(NCC(O)Cn1c2ccccc2c2ccccc21)c1ccccc1` (stereo not given), the growth inhibition in assay [1] is 85% (active); in assay [4], 96% (active). In addition, the inhibition in assay [2] was 37%; in assay [3], 9%. In addition, the result in assay [5], in assay [6], in assay [7] and in assay [8] was inactive.
`CCc1cc(NCc2ccncc2)nc(Nc2ccc(F)cc2)n1`: the growth inhibition in assay [1] was 17%; in assay [4], 92% (active). The inhibition in assay [2] was 8%; in assay [3], 0%. In addition, the outcome in assay [5], in assay [6], in assay [7] and in assay [8] was inactive.
In the case of `CCC1CCc2cc(N)cc(-c3nc4c(c(C)nn4CC)c(=O)[nH]3)c2O1` (stereo not given), the growth inhibition in assay [1] was 42%; in assay [4], 86% (active). In addition, the results for the inhibition in assay [2] and in assay [3] were -3% and -4%, respectively. Besides, the result in assay [5], in assay [6], in assay [7] and in assay [8] was inactive.
As to `CO/C(=C\C=C\c1cc2cc(Cl)c(Cl)cc2[nH]1)C(=O)NCCN1CCCCC1`, the growth inhibition was 86% (active) in assay [1] and 81% (active) in assay [4]. In addition, the inhibition in assay [2] is 16%; in assay [3] it was 1%. Besides, the result in assay [5], in assay [6], in assay [7] and in assay [8] was inactive.
For `COc1cc2nc(NCC3CCN(C(=O)c4ccc(-c5ccc(C(=O)N(C)C)cc5C)cc4)CC3)nc(N)c2cc1OC`, the growth inhibition is 34% in assay [1] and 101% (active) in assay [4]. Moreover, the inhibition is 2% in assay [2] and 1% in assay [3]. Also, the result in assay [5], in assay [6], in assay [7] and in assay [8] was inactive.
On to `N#Cc1cccc(NC(=O)Nc2cccc(-c3cccc(-c4nc5ccc(C(F)(F)F)cc5[nH]4)c3)c2)c1`, for which the growth inhibition in assay [1] is 99% (active); in assay [4] it was 100% (active). Further, the inhibition in assay [2] was 74% (active); in assay [3] it was 5%. Moreover, the result in assay [5], in assay [6], in assay [7] and in assay [8] was inactive.
With `CC12CCC(=O)N1C(C(=O)Nc1cccc(C(=O)Nc3cccc(C(F)(F)F)c3)c1)CS2` (stereo not given), the values for the growth inhibition in assay [1] and in assay [4] were 89% (active) and 92% (active), respectively. For the same compound, the results for the inhibition in assay [2] and in assay [3] were 6% and -3%, respectively. The outcome in assay [5], in assay [6], in assay [7] and in assay [8] was inactive.
Turning to `FC(F)(F)Oc1cccc(CNc2noc(-c3sccc3Br)n2)c1`, the growth inhibition is 97% (active) in assay [1] and 100% (active) in assay [4]. In addition, the inhibition was 0% in assay [2] and -3% in assay [3]. The result in assay [5], in assay [6], in assay [7] and in assay [8] was inactive.
In the case of `C#CCOc1ccccc1CN1CCC(N2CCc3cc(NC(=O)c4cc(C)on4)ccc32)C1` (stereo not given), the figures for the growth inhibition in assay [1] and in assay [4] were 94% (active) and 95% (active), respectively. For the same compound, the inhibition in assay [2] was 16%; in assay [3], -2%. Further, the result in assay [5], in assay [6], in assay [7] and in assay [8] was inactive.
Take `C[C@H](NC(=O)C1CCCC1)C(=O)Nc1ccc(-c2ccc(-c3nc4ccc(C(F)(F)F)cc4[nH]3)cc2)cc1`: the values for the growth inhibition in assay [1] and in assay [4] were 70% (active) and 99% (active), respectively. Besides, the inhibition was 34% in assay [2] and -4% in assay [3]. The result in assay [5], in assay [6], in assay [7] and in assay [8] was inactive.
As to `CC(=O)Nc1sc(C)c(C)c1CN1CCc2ccccc2C1`, the growth inhibition is 94% (active) in assay [1] and 93% (active) in assay [4]. In addition, the inhibition in assay [2] was -8%; in assay [3] it was 1%. Besides, the result in assay [5], in assay [6], in assay [7] and in assay [8] was inactive.
For the compound `CC(C)N1CCC(N(Cc2ccc(-c3ccc(C(F)(F)F)cc3)cc2)C(=O)Cn2c(SCc3cccc(F)c3F)cc(=O)c3c2CCC3)CC1`, the growth inhibition was 42% in assay [1] and 88% (active) in assay [4]. Further, the inhibition in assay [2] was 44%; in assay [3] it was -6%. Besides, the outcome in assay [5], in assay [6], in assay [7] and in assay [8] was inactive.
For the compound `CN1CCN(c2ccc(-c3cc(-c4cc(F)c(F)c(F)c4)cnc3N)cc2)CC1`, the growth inhibition in assay [1] is 12%; in assay [4] it was 88% (active). Further, the inhibition in assay [2] was 58% (active); in assay [3] it was -4%. Besides, the outcome in assay [5], in assay [6], in assay [7] and in assay [8] was inactive.
Turning to `COc1ccc2nccc([C@@H](O)CN3CCC(NCCOc4ccc(F)cc4Cl)CC3)c2c1`, the growth inhibition in assay [1] is 85% (active); in assay [4] it was 99% (active). The values for the inhibition in assay [2] and in assay [3] were 1% and 3%, respectively. For the same compound, the outcome in assay [5], in assay [6], in assay [7] and in assay [8] was inactive.
Regarding `O=C(Nc1ccc(OC2CCN(Cc3ccco3)CC2)c(Cl)c1)c1ccc2ncccc2c1`, the values for the growth inhibition in assay [1] and in assay [4] were 40% and 97% (active), respectively. For the same compound, the inhibition is -5% in assay [2] and -4% in assay [3]. For the same compound, the outcome in assay [5], in assay [6], in assay [7] and in assay [8] was inactive.
For `COc1ccc(CNCCCCCCNCc2ccc(OC)c3ccccc23)c2ccccc12`, the growth inhibition in assay [1] is 49%; in assay [4], 102% (active). Also, the inhibition in assay [2] was 100% (active); in assay [3], -5%. Also, the outcome in assay [5], in assay [6], in assay [7] and in assay [8] was inactive.
For the compound `CCCCc1cc(NCc2ccncc2)nc(Nc2cccc(OC)c2)n1`, the growth inhibition was 56% (active) in assay [1] and 101% (active) in assay [4]. Further, the inhibition in assay [2] was 41%; in assay [3], -5%. Also, the outcome in assay [5], in assay [6], in assay [7] and in assay [8] was inactive.

As a reminder, the inhibition is the change of the read-out against control, counted positive when it falls.
